Source: article PMC5540273 (PLoS ONE, 2017)

Experiments:
Details in all cases: concentration: 1 μM,replicates: in singlicate; n = 1
[1] = system: T1, IKK-alpha
T1 construct: gene CHUK

[2] = system: T2, IKK-beta
T2 construct: gene IKBKB

[3] = system: T3, IKK-epsilon
T3 construct: gene IKBKE

[4] = system: INSRR
[5] = system: INSR
[6] = system: IRAK1
[7] = system: IRAK3
[8] = system: IRAK4
[9] = system: ITK
[10] = system: JAK1(JH1domain-catalytic)
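Also: KINOMEscan kinase panel screen.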

Row | Structure (SMILES) | %Inh [1] [%] | %Inh [2] [%] | %Inh [3] [%] | %Inh [4] [%] | %Inh [5] [%] | %Inh [6] [%] | %Inh [7] [%] | %Inh [8] [%] | %Inh [9] [%] | %Inh [10] [%]
1 | CCn1c(-c2nonc2N)nc2cncc(CNC3CCNCC3)c21.Cl [SB-747651] | 39 | 27 | 5 | 0 | 14 | 56 | 0 | 41 | 9 | 15
2 | O=C(Nc1cccc(Oc2ccc3nccn3n2)c1)Nc1cccc(C(F)(F)F)c1 | 34 | 0 | 0 | 15 | 0 | 13 | 23 | 0 | 0 | 27
3 | CC(C)c1nc(-c2cccc(NS(=O)(=O)c3ccccc3)c2)c(-c2ccnc(Nc3ccc4c(c3)CN(C)CC4)n2)s1 [GSK1649598] | 2 | 15 | 42 | 0 | 35 | 65 | 10 | 16 | 47 | 25
4 | O=C(NCC1CC1)c1ccc(-c2cc(C(=O)NC3CC3)ccc2F)cc1 [GW810445] | 0 | 0 | 0 | 0 | 0 | 0 | 1 | 0 | 0 | 0
5 | Cc1ccc2c(-c3ccnc(Nc4ccc(C(F)(F)F)cc4)n3)cnn2n1 [GW819776] | 38 | 10 | 0 | 1 | 14 | 73 | 4 | 0 | 10 | 4
6 | COc1cc(Nc2nccc(N3CCC(NC(=O)c4cccc(C#N)c4)C3)n2)cc(OC)c1OC (stereo not drawn) [GSK1379751] | 19 | 0 | 5 | 0 | 0 | 58 | 70 | 15 | 0 | 0
7 | OCCn1cc(-c2cnc3nnn(Cc4ccc5ncccc5c4)c3n2)cn1 | 3 | 0 | 0 | 0 | 0 | 0 | 0 | 0 | 0 | 0
8 | Cn1ccc2ncnc(Oc3ccc(NC(=O)Nc4cncc(C(F)(F)F)c4)c(Cl)c3)c21 | 0 | 0 | 0 | 0 | 0 | 0 | 0 | 0 | 0 | 0
9 | NC(=O)c1ccc(-c2cc3ncnc(SCC(=O)O)c3s2)cc1 | 0 | 0 | 0 | 0 | 0 | 70 | 9 | 0 | 0 | 0
10 | CC(=O)Nc1nc2cnc(Nc3cc(NC(=O)c4cccc(CC(C)(C)C#N)c4)ccc3C)nc2s1 | 0 | 1 | 28 | 4 | 16 | 9 | 27 | 8 | 0 | 27
11 | COc1cc2ncn(-c3cc(OCC4CCCCC4)c(C(N)=O)s3)c2cc1OC [GSK204559] | 0 | 2 | 0 | 0 | 14 | 0 | 12 | 9 | 13 | 0
12 | CSc1nccc(-c2c(-c3ccc(F)cc3)ncn2CCCN2CCOCC2)n1.Cl [SB-217146] | 0 | 0 | 0 | 0 | 2 | 25 | 0 | 0 | 6 | 0
13 | Cc1ccc(C(=O)Nc2ccc(Oc3ccc4nc(NC(=O)C5CC5)cn4c3)c(F)c2)c(=O)n1-c1ccccc1 | 61 | 56 | 0 | 0 | 0 | 0 | 44 | 0 | 57 | 14
14 | Cn1ccc2ncnc(Oc3ccc(NC(=O)Nc4ccnc(C(F)(F)F)c4)c(Cl)c3)c21 | 46 | 13 | 0 | 3 | 5 | 14 | 0 | 12 | 0 | 1
15 | COC(=O)c1cccc(NC(=O)NC2CCN(c3ccnc(NCc4ccc(F)cc4)n3)CC2)c1 [GSK1379860] | 26 | 8 | 0 | 0 | 0 | 0 | 0 | 12 | 15 | 8
16 | O=C(NOCC1CC1)c1cc(Br)c(F)c(F)c1Nc1ccc(I)cc1Cl | 0 | 0 | 0 | 0 | 0 | 0 | 0 | 0 | 2 | 7
17 | C[C@@H](Oc1cc(-n2cnc3ccc(-c4ccncc4)cc32)sc1C(N)=O)c1ccccc1Cl [GSK483724] | 7 | 13 | 24 | 0 | 0 | 49 | 81 | 17 | 22 | 0

Row | Structure (SMILES) | %Inh [1] [%] | %Inh [2] [%] | %Inh [3] [%] | %Inh [4] [%] | %Inh [5] [%] | %Inh [6] [%] | %Inh [7] [%] | %Inh [8] [%] | %Inh [9] [%] | %Inh [10] [%]
18 | CCOC(=O)N1CCC(n2cnc(-c3ccc(F)cc3)c2-c2ccnc(N)n2)CC1 [SB-219952] | 0 | 0 | 0 | 0 | 0 | 10 | 19 | 11 | 0 | 0
19 | Cn1cc(-c2cccc3c(N)c(C(N)=O)nnc23)cn1 | 28 | 39 | 0 | 9 | 19 | 31 | 9 | 17 | 15 | 9
20 | CN(c1ccc2c(c1)nc(NCc1ccc(F)cc1)n2C)c1ccnc(Nc2ccc(CS(C)(=O)=O)cc2)n1.Cl [GW813244] | 15 | 0 | 0 | 15 | 27 | 49 | 1 | 0 | 0 | 38
21 | CN(c1ccccc1CNc1nc(Nc2ccc3c(c2)CC(=O)N3)ncc1C(F)(F)F)S(C)(=O)=O | 0 | 0 | 35 | 69 | 93.5 | 26 | 65 | 27 | 56 | 74
22 | COc1cccc(C2=C(Nc3cccc(Cl)c3)C(=O)NC2=O)c1 [SB-341556] | 39 | 47 | 0 | 0 | 13 | 46 | 0 | 52 | 13 | 7
23 | COc1cccc(CNC(=O)NC2CCN(c3ccnc(Nc4cc(OC)c(OC)c(OC)c4)n3)C2)c1 (stereo not drawn) [GSK1379765] | 21 | 24 | 36 | 96.4 | 0 | 73 | 86 | 27 | 20 | 13
24 | CNC(=O)c1ccccc1Nc1nc(Nc2cccc(CS(C)(=O)=O)c2)ncc1C.O=CO [GSK1520489] | 61 | 37 | 73 | 92.6 | 96 | 99.7 | 98.3 | 98.1 | 100 | 84
25 | CS(=O)c1ccc(-c2coc3ccc(-c4n[nH]c(=O)o4)cc23)cc1 (stereo not drawn) | 8 | 0 | 0 | 1 | 17 | 55 | 0 | 28 | 0 | 1
26 | N#Cc1cccc(C(=O)NC2CCN(c3ccnc(Nc4ccc(F)cc4)n3)C2)c1 (stereo not drawn) [GSK1379708] | 16 | 16 | 0 | 0 | 4 | 17 | 27 | 2 | 2 | 17
27 | O=c1[nH]cc(-c2ccc(O)cc2)c2sc(-c3ccncc3)cc12 [GSK1033723] | 0 | 0 | 9 | 0 | 100 | 59 | 1 | 5 | 0 | 35
28 | COC(=O)c1cccc(NC(=O)NC2CCN(c3ccnc(Nc4cc(OC)c(OC)c(OC)c4)n3)C2)c1 (stereo not drawn) [GSK1379767] | 0 | 0 | 40 | 0 | 11 | 62 | 79 | 11 | 11 | 9
29 | Cl.Nc1n[nH]c2cc(-c3ccccn3)ccc12 [GSK2189892] | 0 | 0 | 24 | 0 | 0 | 0 | 6 | 0 | 4 | 10
30 | CC(C(=O)NC1CCN(c2ccnc(Nc3ccc(F)cc3)n2)C1)c1ccc(Cl)cc1 (stereo not drawn) [GSK1379713] | 0 | 0 | 0 | 10 | 0 | 0 | 0 | 0 | 10 | 5
31 | CCCC(=O)Nc1n[nH]c2ncccc12 [SB-601436] | 0 | 0 | 0 | 0 | 0 | 0 | 0 | 0 | 0 | 5
32 | Nc1nccc(-c2ccc3c(N)n[nH]c3c2)n1 [GSK1034945] | 76 | 53 | 18 | 0 | 0 | 45 | 33 | 23 | 14 | 0
33 | Cl.Cl.NC[C@H](CC1CCCCC1)NC(=O)c1ccc(-c2ccnc3[nH]ccc23)s1 [GSK1581428] | 31 | 72 | 31 | 100 | 5 | 57 | 13 | 6 | 5 | 56
